Autofluor counter = counter-screen for toxin protease inhibitors: compound fluorescence. AID 624483. compound autofluorescence counterscreen, microsphere flow cytometry; active compounds read high. fluorescence intensity (no concentration beside the values). 3.1% of 360,000 active; in the data active = fluorescence intensity above about 16000; inconclusive = no clear call, values can overlap the other calls
BoNT-A LC inh2 = blocks Botulinum neurotoxin A light chain protease; inhibition, % at 10 µM; AID 588499; multiplex microsphere protease substrate cleavage, flow cytometry; 0.17% of 360,000 active
GDH-TPI inh = GDH-TPI coupled enzyme inhibition counter-screen; inhibition, % at 4.8 µM; 1.2% of 360,000 active; GDH-TPI coupled enzyme counterscreen, NADH absorbance; in the data active = inhibition above about 30%
Mtb FBA inh = inhibitors of M. tuberculosis fructose-bisphosphate aldolase. 2.3% of 360,000 active. inhibition, % at 1 µM. P9WQA3. purified M. tuberculosis FBA, fluorescence read-out. AID 588726; in the data active = inhibition above about 27%
Target sequence (P9WQA3 whole entry, looked up): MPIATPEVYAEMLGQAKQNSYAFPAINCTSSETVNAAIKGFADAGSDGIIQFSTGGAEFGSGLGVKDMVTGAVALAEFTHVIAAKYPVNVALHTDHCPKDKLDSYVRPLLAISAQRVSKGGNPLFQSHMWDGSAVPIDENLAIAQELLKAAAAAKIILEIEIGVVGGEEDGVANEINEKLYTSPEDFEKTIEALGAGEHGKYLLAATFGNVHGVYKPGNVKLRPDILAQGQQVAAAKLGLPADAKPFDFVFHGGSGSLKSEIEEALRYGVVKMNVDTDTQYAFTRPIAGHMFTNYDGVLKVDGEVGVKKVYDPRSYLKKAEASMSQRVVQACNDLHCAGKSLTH
Anthrax LF inh2 = blocks Bacillus anthracis lethal factor protease; P15917; multiplex microsphere protease cleavage assay, LF; inhibition, % at 10 µM; 0.12% of 360,000 active; AID 588501
BoNT F protease = BoNT F light chain protease inhibition | Multiplex microsphere protease cleavage assay, flow cytometry | inhibition, % at 10 µM | 0.22% of 360,000 active; in the data active = inhibition above about 35%, passing the limit was not always enough; inconclusive = no clear call, values can overlap the other calls
A number is an active result; . = inactive; ? = inconclusive; / = not tested or not shown; + = active, no number. This is a sample that favours compounds with a hit; in the whole collection about 6.7% have one here. Cut-off read from the data, not from the text of the source, unless noted: active = inhibition above about 30%; inconclusive = no clear call, values can overlap the other calls; inactive = below that.

SMILES	Autofluor counter	BoNT-A LC inh2	GDH-TPI inh	Mtb FBA inh	Anthrax LF inh2	BoNT F protease
CCC1(c2ccccc2)NC(=O)N(CC(=O)Nc2ccc3c(C)cc(=O)oc3c2)C1=O (stereo not drawn)	?	.	.	198.1	.	.
CC(Sc1nc(-c2ccccc2)cc(=O)[nH]1)C(=O)O (stereo not drawn)	24389	.	.	.	.	.
CCCCn1c(/N=C/c2ccc(N(C)C)cc2)nc2ccccc21	.	.	52.2	.	.	.
O=C(/C=C/c1ccc(OCCCF)cc1)N1CCOCC1	.	.	.	.	.	.
CC(=O)NC(Cc1ccccc1)C(=O)NC1CCN(C(=O)NCc2ccccc2)CC1 (stereo not drawn)	.	.	.	.	.	.
O=C(NC1CC1)c1ccc(-c2cnc3cccnn23)cc1	.	.	.	+	.	.
Cc1nc2n[nH]c(N)c2c2c1COC(C)(C)C2	.	.	.	.	.	.
COc1cc(C2CC(c3ccccc3)=NN2c2ccccc2)ccc1OCC(=O)O (stereo not drawn)	.	.	.	+	.	.
Cc1ccc2nc(Cl)c(-c3ccccc3)cc2c1	.	.	.	.	.	.
Cc1ccc(-c2nc(S(=O)(=O)c3ccc(C)cc3)c(SCC(N)=O)o2)cc1	16360	.	.	.	.	.
C=CCNC(=S)NNC(=O)c1ccco1	.	.	.	.	.	.
CC(=O)NC1(C(F)(F)F)N=C2SCCN2C1=O (stereo not drawn)	22076	?	.	.	.	.
NC(=O)c1cccnc1Nc1ccccc1Cl	.	.	.	.	.	.
O=C(c1ccc(Cn2cc(Br)cn2)cc1)N1CCN(c2ccccc2)CC1	23168	.	.	.	.	.
COC(=O)C1(C#N)C(c2ccccc2)C1(C(=O)OC)C(=O)OC (stereo not drawn)	.	.	.	.	.	.
O=C(NC1CC1)c1cccc(-c2cncc3nccn23)c1	.	.	.	185	.	.
N#Cc1ccc(Sc2nc3ccccc3[nH]2)cc1C#N	.	.	.	.	.	.
Cc1cc(C)c(S(=O)(=O)c2ccccc2C)c(Cl)n1	.	.	.	.	.	.
O=[N+]([O-])c1cccc(/C=N/Nc2nccnc2Cl)c1	.	.	37.2	.	.	.
CCN(c1cccc(C)c1)S(=O)(=O)c1cccc(C(=O)O)c1	23200	.	.	.	.	.
Cc1cc(S(=O)(=O)Nc2ccccc2C(=O)O)ccc1Cl	.	.	.	.	.	.
Cc1ccccc1-c1nc(CN2CCC(C(=O)NCc3ccco3)CC2)c(C)o1	21224	.	.	.	.	.
CC(NC(=O)c1cccc(Cn2cc([N+](=O)[O-])cn2)c1)c1ccc(C(C)(C)C)cc1 (stereo not drawn)	19892	.	.	.	.	.
Cc1cccc(NC(=O)c2ccccc2Br)n1	.	.	.	.	.	.
O=c1oc(-c2cccs2)nc2c1cnn2-c1ccccc1	16820	?	.	.	.	.
SMILES	Autofluor counter	BoNT-A LC inh2	GDH-TPI inh	Mtb FBA inh	Anthrax LF inh2	BoNT F protease
Cc1cc(C)n2nc(C(=O)NCCc3ccccc3)nc2n1	.	.	.	.	.	.
CCOC(=O)c1c(-c2ccc(C)o2)csc1NC(=O)CN1CCN(CC)CC1	.	.	.	.	.	.
O=CNCCCc1nc2ccccc2n1Cc1ccccc1	16906	.	.	.	.	.
CCOC(=O)Cc1csc(NC(=O)c2ccoc2C)n1	23823	.	.	.	.	.
CCOC(=O)c1[nH]c2ccc(Cl)cc2c1NC(=O)c1nonc1C	23712	.	.	.	.	.
O=c1c2cc(N3CCOCC3)ccc2[nH]c(=S)n1CCCN1CCCCCC1	21083	?	.	.	.	.
N#Cc1ccccc1Sc1ccccc1C(=O)OCC(=O)N1CCN(C(=O)c2ccco2)CC1	.	.	.	.	.	.
CCOC(=O)c1[nH]c(C)c(C(=O)OCC(=O)NC(=O)NC(C)(C)C)c1C	20160	.	.	.	.	.
COc1ccccc1-c1ccc(=O)n(CC(=O)NCc2ccc3c(c2)OCO3)n1	22769	.	.	.	.	.
N#C/C(=C(/O)COC(=O)c1ccccc1O)c1nc2ccccc2s1	.	.	.	.	.	.
O=C(O)CSc1nnc(-c2ccc(Cl)cc2Cl)n1-c1ccc(Br)cc1	.	.	.	.	.	.
CC(=O)N(C)c1ccc(N=Nc2ccc3ncccc3c2)cc1	.	.	56.4	.	.	.
Cc1ccc(C)c(NC(=O)COC(=O)c2c(C)nn(-c3ccccc3)c2C)c1	.	.	.	.	.	.
CCOC(=O)C1(S(=O)(=O)c2ccc(Cl)cc2)CCN(Cc2ccc(C)cc2)CC1	20535	.	.	.	.	.
Cc1cccc(-n2c(O)cnc2Nc2nc(C)cc(C)n2)c1	.	.	.	.	.	.
CCOc1ccc(S(=O)(=O)N2CCCC(C(=O)NCc3ccncc3)C2)cc1C (stereo not drawn)	.	.	.	.	.	.
CCNC(=O)/C(=C/c1cccc([N+](=O)[O-])c1)NC(=O)c1ccc(C)cc1	.	.	.	.	.	.
Cc1ccc(S(=O)(=O)N2CCN(S(C)(=O)=O)C2)cc1	.	.	.	.	.	.
COc1ccc(S(=O)(=O)NNC(=O)Nc2ccccc2OC)c(OC)c1	.	.	.	.	.	.
O=C1C2C3C=CC(C3)C2C(=O)N1c1cccc(N2C(=O)C3C4C=CC(C4)C3C2=O)n1 (stereo not drawn)	22915	.	.	.	.	.
COc1cc(/C=N/Nc2ccc(S(N)(=O)=O)cc2)cc(OC)c1OC	.	.	.	.	.	.
Cc1ccc(C(=O)COC(=O)CCC(=O)NC2CCCCC2)cc1[N+](=O)[O-]	.	.	.	.	.	.
Cc1cc2n(n1)C(c1sccc1C)Nc1ccccc1-2 (stereo not drawn)	?	?	.	.	?	?
COc1cc(CCC(=O)OCC(=O)Nc2c(Cl)cccc2Cl)cc(OC)c1OC	.	.	.	.	.	.
O=[N+]([O-])c1ccc(N2CCN(c3ccc([N+](=O)[O-])cc3CO)CC2)c(CO)c1	.	.	.	.	.	.
SMILES	Autofluor counter	BoNT-A LC inh2	GDH-TPI inh	Mtb FBA inh	Anthrax LF inh2	BoNT F protease
Cc1ccc(NC(=O)/C(=C\c2ccc3c(c2)OCO3)NC(=O)c2ccco2)cc1	.	.	39.5	.	.	.
COc1ccc(NC(=O)C2CCCN(c3c4c(nc5ncnn35)CCC4)C2)cc1 (stereo not drawn)	23021	.	.	.	.	.
O=C(Nc1cccc(-c2nc3cc(Cl)ccc3o2)c1)C1CCCO1 (stereo not drawn)	.	.	.	.	.	.
CCOCCn1c(=NC(=O)c2cc3ccccc3oc2=O)sc2cc(S(N)(=O)=O)ccc21	.	.	46	.	.	.
CNC(=O)NC(=O)C(NC1CCCc2ccccc21)c1ccccc1 (stereo not drawn)	.	.	.	.	.	.
COc1ccc(NC(=O)C2CCCN(c3cc(C)nc4ncnn34)C2)cc1 (stereo not drawn)	.	.	.	.	.	.
CCOC(=O)c1cc(C)nnc1C(=O)OCC	.	.	.	.	.	.

Bioassay records from PubChem BioAssay.
